High-throughput results: PubChem, Center for Chemical Genomics, University of Michigan
Dicer processing – blocks human Dicer maturation of pre-miR-21. Q9UPY3. AID 1347074. z-score at 25 µM. cat-ELCCA pre-miR-21 Dicer processing, chemiluminescence; active compounds read high. actives 6% (n = 47,000); in the data active = z-score above about 3, passing the limit was not always enough;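 note: plate controls were vehicle for no effect and no enzyme for full effect; higher signal means more uncleaved substrate so more Dicer inhibition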
An asterisk follows results filed as active; ! = not confirmed by another sample. Only a selection was taken, and hits are over-represented in it overall.

SMILES	Dicer processing
Cc1ccnc(N=C2c3ccccc3CN2c2cc(C)ccn2)c1	-0.2
COC(=O)c1scc2c(OC)cc(C(F)(F)F)nc12	0.71
COc1cccc2c1c(NC(=O)c1cnn(-c3ccc(F)cc3)c1C)nn2C	1.22
Clc1ccc(N=Cc2c(-c3ccccc3)nc3n2CCS3)cc1	3.87*
O=C(Nc1ccccc1)c1cc2ccc3ccccc3c2s1	3.53*
C#CC(O)(c1ccccc1)c1ccccc1	0.09
CCCCC(=O)N(c1ccc2oc(=O)sc2c1)S(=O)(=O)c1ccc(OC)cc1	2.41
COc1ccc(C2CC(=O)C3=C(C2)Nc2ccccc2NC3c2ccc(OC(C)=O)c(OC)c2)cc1 (stereo not given)	1.56
O=C1c2cccc3cccc(c23)C(=O)N1c1cccc(Cl)c1	-1.32
O=[N+]([O-])c1cccnc1Sc1cc(Cl)ccc1Cl	-0.4
CCc1ccc(N2C(=O)C3NN=C(C(=O)OCc4ccccc4)C3C2=O)cc1 (stereo not given)	0.43
CCN1C(=O)C(O)(CC(=O)c2ccncc2)c2ccccc21 (stereo not given)	1.87
CCCn1c(=O)cc(N)n(-c2ccc(Cl)cc2)c1=O	5.06*
CCCCN1C(=O)N(c2nnc(C(C)(C)C)s2)C(=O)C1c1ccc(Cl)c(C)c1 (stereo not given)	-0.17
CS(=O)(=O)/C(C#N)=C/c1c(-c2ccccc2)nc2n1CCS2	1.54
OC1=CONN1c1cccc2ncccc12	3.24*
N#CC1=CNc2ccccc2N=C1N	0.36
Cn1c(=O)c2c(nc(Oc3ccccc3)n2Cc2ccc(Br)cc2)n(C)c1=O	-0.52
COc1ccc(S(=O)(=O)Nc2cc(Cl)c3oc(=O)sc3c2)cc1	8.94*
O=C(/C=C/c1cc([N+](=O)[O-])ccc1Sc1ccc(C(F)(F)F)cn1)Nc1ccccc1	-0.5
COc1ccc(O)c(C2=NN3C(C2)c2ccccc2OC3c2ccccc2)c1 (stereo not given)	8.34*
Cn1c(=O)c2c3nc4cc(Cl)c(Cl)cc4cc3c(=O)n(-c3ccccc3)c2n(C)c1=O	-0.52
CCOC(=O)Nc1c(C(=O)OCC)[nH]c2ccc(F)cc12	2.8
CCOc1ccc(C2c3c(oc4ccc(C)cc4c3=O)C(=O)N2c2ccccn2)cc1 (stereo not given)	1.08
CN(C)CCCN1C(=O)C(=O)/C(=C(/O)c2ccccc2)C1c1ccncc1 (stereo not given)	2.82
SMILES	Dicer processing
CCOC(=O)c1c(N/N=C/c2ccc(O)cc2)n[nH]c1C	0.23
O=C(Cn1nnc(N2CCOCC2)n1)NNC(=S)Nc1ccc(F)cc1F	0.13
Cn1nc(C(C)(C)C)cc1NC(=O)Nc1cccc2ccccc12	1.37
Cc1ccc(N2C(=O)C3C4c5ccccc5C(C(=O)O)(c5ccccc54)C3C2=O)cc1 (stereo not given)	1.65
FC(F)(F)c1cc(-c2ccccc2)n[nH]1	0.31
CCOC(=O)C(O)(c1ccc(N)c(C)c1)C(F)(F)F (stereo not given)	-0.46
COc1ccc(Nc2nc3c4ccccc4n(C(C)=O)c3s2)cn1	-1.24
CSc1ccc(OS(=O)(=O)c2ccc(C)c(F)c2C)cc1	-0.54
CC1(C)CC(=O)C=C(SCc2c(Cl)cccc2Cl)S1	0.78
CCCOC(=O)Cn1cnc2ccccc2c1=O	-0.21
CCOC(=O)N1CCN(S(=O)(=O)c2c(C)cc(C)cc2C)CC1	1.19
COc1ccc(C2Nc3ccccc3NC3=C2C(=O)CC(c2ccc(OC)c(OC)c2)C3)cc1 (stereo not given)	2.55
Cn1c2c(c(=O)n(C)c1=O)C(c1ccc(Br)cc1)C1=C(N2)c2ccccc2C1=O (stereo not given)	-0.07
CC(=O)c1ccc(N2CCN(S(=O)(=O)c3c(C)noc3C)CC2)cc1	-2.71
Cc1ccc(Cl)c(Nc2ccccc2C(=O)O)c1Cl	-0.38
ClC1=C(CN2CCSCC2)CSc2ccc(Cl)cc21	0.72
Cc1ccnc(NS(=O)(=O)c2ccc(N3C(=O)C4CCCCC4C3=O)cc2)n1 (stereo not given)	8.06*
O=[N+]([O-])c1cc(C(F)(F)F)ccc1Oc1cccc(N2CCOCC2)c1	-1.23
O=C(COC(=O)C1C2CCC(C2)C1C(=O)c1ccccc1)c1ccc(Cl)cc1 (stereo not given)	0.04
CC(C)Oc1ccc(C2CC(=O)N(c3ccc(C(=O)O)cc3)C2=O)cc1 (stereo not given)	4.75*
CN(C)CCCN(Cc1ccc2c(c1)OCO2)C(=O)NC1CCCCC1	4.7*
O=C(Nc1csc(C(F)(F)F)c1-c1ccccc1)C(Cl)(Cl)Cl	-0.5
Clc1cccc(Nc2nc(-c3ccncc3)nc3ccccc23)c1	2.6
O=C(O)/C(=N/NC(=O)c1ccc(Cl)cc1)c1ccccc1	2.73
CCOC(=O)C(NC(C)=O)(Nc1ccccc1F)C(F)(F)F (stereo not given)	-1.86
CSC1=N/C(=C\c2ccc(Cl)cc2)C(=O)N1CCOc1ccc(Cl)cc1	3.62*
CC1=CCC2C(=O)N(c3ccc(C(=O)O)cc3)C(=O)C2C1 (stereo not given)	-0.37
O=C(Nc1ccc(Cl)cc1Cl)N1CCCCC1	0.26
Cc1ccc(C)n1-c1ccc(-n2c(C)ccc2C)cc1	-0.06
